This passage reports Potency results from PubChem BioAssay (Tox21).

“And” between values parts separate entries of the source, which are not always exact repeats. Equal entries are not always repeated. Records with an inconclusive call do not appear. The source made the active and inactive calls. Unless noted, calls follow the shape of the full dose curve.

Experiment [1] in a line: Nuclear factor erythroid 2-related factor 2/antioxidant responsive element (Nrf2/ARE) small molecule agonists: qHTS cell viability counter screen in human keratinocytes (AID 1919968; active = well fitted curve in the direction sought with a large enough effect in the repeat runs; an effect the other way counts as inactive or inconclusive; also: nearly all actives have a fitted effect of over 55% in size). The gist of the method: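 CellTiter-Fluor fluorescence, read 1 h after reagent, gave viability in the same wells as the ARE-luciferase assay. KeratinoSens cells (1,500/well) had 23 h compound exposure at 37 C/5% CO2 following 5 h plating.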
(qHTS replaces the single test concentration by a dilution series.)

Experiment [2] is described as follows: Nuclear factor erythroid 2-related factor 2/antioxidant responsive element (Nrf2/ARE) small molecule agonists: luciferase reporter gene qHTS assay in human keratinocytes (AID 1919969). Also: nearly all actives have a fitted effect of over 35% in size. Also: potency is read from the fitted curve at half-maximal effect. A general note: A reporter such as luciferase makes a cellular process visible.
In experiment [3] the target is Gonadotropin-releasing hormone receptor (Homo sapiens) (UniProt P30968). Kind of experiment: Human gonadotropin-releasing hormone receptor (GnRHR) small molecule agonists, calcium flux assay in GnRHR-HEK293 cells (AID 1920063). Also: nearly all actives have a fitted effect of over 35% in size. The gist of the method: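 Agonist mode: compounds at 15 concentrations, in triplicate, went onto calcium dye-loaded GnRHR-HEK293 cells. Intracellular calcium was then followed as 480/540 nm fluorescence at 1 s intervals over 3 min.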
Gonadotropin-releasing hormone receptor (Homo sapiens), sequence (P30968 whole entry, looked up): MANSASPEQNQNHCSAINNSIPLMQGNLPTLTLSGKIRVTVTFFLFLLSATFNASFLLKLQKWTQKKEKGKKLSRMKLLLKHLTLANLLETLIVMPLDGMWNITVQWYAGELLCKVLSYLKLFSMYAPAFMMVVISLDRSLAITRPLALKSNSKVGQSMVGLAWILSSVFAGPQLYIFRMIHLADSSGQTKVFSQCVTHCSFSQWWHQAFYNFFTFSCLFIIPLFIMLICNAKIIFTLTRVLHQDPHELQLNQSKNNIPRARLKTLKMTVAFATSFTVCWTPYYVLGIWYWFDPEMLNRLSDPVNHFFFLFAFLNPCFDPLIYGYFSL

Experiment [4] has as its target KiSS-1 receptor (Homo sapiens) (UniProt Q969F8). The experiment in a line: Human kisspeptin (KISS1R) small molecule agonists, calcium flux assay in KISS1R-HEK293 cells (AID 1920064; active = well fitted curve in the direction sought with a large enough effect in the repeat runs; an effect the other way counts as inactive or inconclusive). A digest of the protocol: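 Agonist mode: intracellular calcium rise tracked at 1 s intervals over 3 min (480/540 nm) immediately after compound addition to dye-loaded KISS1R-HEK293 stable cells. Each compound tested at 15 concentrations in triplicate.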
A general note: A change in cytosolic calcium serves as a functional read-out for many receptors and channels.

The nature of experiment [5]: G protein-coupled receptor (GPCR) small molecule agonists, calcium flux assay: HEK293 wild type cell line counter screen (AID 1920065). A digest of the protocol: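 Calcium flux counter screen: compound added in agonist mode at 15 concentrations in triplicate to dye-loaded parental HEK293 cells. Fluorescence (480/540) read kinetically for 3 min; ATP served as positive control.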

Experiment [6] is described as follows: p53 small molecule agonists, cell-based qHTS assay with human liver microsomes: qHTS cell viability counter screen (AID 1963579). Also: nearly all actives have a fitted effect of over 45% in size. The gist of the method: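 Viability of p53RE-bla cells is measured as CellTiter-Glo luminescence following a 16 h, 37 C incubation with compound, liver microsomes from human donors and NADPH.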
Experiment [7] can be described thus: p53 small molecule agonists, cell-based qHTS assay with rat liver microsomes: qHTS cell viability counter screen (AID 1963580). Also: nearly all actives have a fitted effect of over 45% in size. A digest of the protocol:
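Rat liver microsome (0.5 mg/mL final) and NADPH (0.5 mg/mL final) co-incubation with compounds for 16 h at 37 C on HCT-116 p53RE-bla cells; cytotoxicity taken from intracellular ATP luminescence.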

A short description of experiment [8]: p53 small molecule agonists, cell-based qHTS assay: qHTS cell viability counter screen (AID 1963581). Also: nearly all actives have a fitted effect of over 45% in size. A digest of the protocol: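 Counter screen read by CellTiter-Glo luminescence (ATP content, 30 min at room temperature), run in the same wells as the beta-lactamase reporter read. HCT-116 p53RE-bla cells saw compounds for 16 h at 37 C.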
Experiment [9] has as its target 5-hydroxytryptamine receptor 2A (Homo sapiens) (UniProt P28223). Kind of experiment: 5-hydroxytryptamine receptor 2A (HTR2A) small molecule antagonists, cell-based qHTS assay (AID 1963586). Also: nearly all actives have a fitted effect of over 45% in size. The gist of the method:
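CHO cells stably expressing human HTR2A were plated for 18 h at 37 C, then loaded with calcium dye for 1 h. Compounds were preincubated 5 min at room temperature before DOI (4 nM solution) was added. Kinetic fluorescence was read for 3 min.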

For experiment [10] the target is unchanged. Kind of experiment: 5-hydroxytryptamine receptor 2A (HTR2A) small molecule agonists, cell-based qHTS assay (AID 1963587). Also: nearly all actives have a fitted effect of over 30% in size. The gist of the method: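 Kinetic calcium-flux fluorescence (2 min, 1 sec intervals) after compound addition in agonist mode. HTR2A-CHO cells were cultured 18 h, then dye-loaded 1 h at 37 C.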
The target of experiment [11] is Muscarinic acetylcholine receptor M1 (Homo sapiens) (UniProt P11229). The experiment in a line: Cholinergic receptor muscarinic 1 (CHRM1) small molecule antagonists, cell-based qHTS assay (AID 1963588). Also: nearly all actives have a fitted effect of over 40% in size. The gist of the method: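 Compounds were tested at 15 concentrations in three independent runs. Dye-loaded CHRM1-CHO cells were exposed 5 min at room temperature before stimulation by acetylcholine added at 50nM. Intracellular calcium was read kinetically on FDSS for 3 min.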
Muscarinic acetylcholine receptor M1 (Homo sapiens), sequence (P11229 whole entry, looked up): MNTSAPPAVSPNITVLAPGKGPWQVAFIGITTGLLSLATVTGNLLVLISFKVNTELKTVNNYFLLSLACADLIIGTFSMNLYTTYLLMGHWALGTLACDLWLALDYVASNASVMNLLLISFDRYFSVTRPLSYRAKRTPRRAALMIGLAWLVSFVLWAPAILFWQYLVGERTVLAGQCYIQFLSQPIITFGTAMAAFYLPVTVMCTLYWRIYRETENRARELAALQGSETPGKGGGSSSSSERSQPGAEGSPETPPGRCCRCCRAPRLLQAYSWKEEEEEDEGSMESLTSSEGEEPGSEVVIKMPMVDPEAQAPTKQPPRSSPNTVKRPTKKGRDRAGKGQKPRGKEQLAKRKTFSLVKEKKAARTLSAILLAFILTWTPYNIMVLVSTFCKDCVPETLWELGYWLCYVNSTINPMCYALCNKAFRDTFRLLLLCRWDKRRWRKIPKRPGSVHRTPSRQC

For experiment [12] the target is unchanged. Kind of experiment: Cholinergic receptor muscarinic 1 (CHRM1) small molecule agonists, cell-based qHTS assay (AID 1963589). Also: nearly all actives have a fitted effect of over 35% in size. The gist of the method: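 Agonist-mode calcium-flux screen: compounds at 15 concentrations, three independent runs, were pin-transferred onto dye-loaded human CHRM1-CHO cells. Fluorescence was then recorded kinetically every second over minutes.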

Experiment [13] can be described thus: cAMP Responsive Elements (CRE) small molecule agonists, cell-based qHTS assay (AID 1963590). The gist of the method:
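Agonist mode: compound added to CRE-bla HEK 293T cells (2,000/well, 18 h after plating) for 3 h at 37 C/5% CO2. Reporter activity detected via FRET beta-lactamase substrate, 2 h room-temperature loading.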

Experiment [14] is described as follows: cAMP Responsive Elements (CRE) small molecule antagonists, cell-based qHTS assay (AID 1963591; active = well fitted inhibition curve with a large enough effect in the signal ratio in the repeat runs, not every such curve was filed as active; the % refers to the signal ratio). The gist of the method: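 Antagonist mode: compounds are added alongside the adenylyl cyclase activator NKH477 (0.25 uM final) to CRE-bla HEK293T cells for 3 h. LiveBLAzer FRET substrate, 2 h at room temperature, reports bla expression.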
Experiment [15] concerns the target Beta-2 adrenergic receptor (Homo sapiens) (UniProt P07550). Kind of experiment: Adrenergic beta2 receptor (ADRB2) small molecule antagonists, cell-based qHTS assay (AID 1963592). Also: series mostly up to about 92 µM; nearly all actives have a fitted effect of over 50% in size. A digest of the protocol: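 Assay format: CHO-ADRB2 cells, 18-20hr seeding at 37C/5% CO2, then compound plus 1nM isoproterenol agonist mix for 0.5hr RT. Homogeneous time-resolved fluorescence cAMP detection after 1hr, expressed as 665/615 nm ratio.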

The target is the same in experiment [16]. The experiment in a line: Adrenergic beta2 receptor (ADRB2) small molecule agonists, cell-based qHTS assay (AID 1963593).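 Also: CHO cells stably overexpressing human ADRB2.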 A digest of the protocol:
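CHO cells stably over-expressing ADRB2 were plated overnight at 37C, then dosed with compounds plus a stimulation mix containing 100uM IBMX and 25uM Ro-20-1724 for 0.5hr at room temperature. cAMP was measured by HTRF competition, 1hr.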

Experiment [17] deals with D(2) dopamine receptor (Homo sapiens) (UniProt P14416). Kind of experiment: Dopamine D2 receptor (DRD2) small molecule agonists, cell-based qHTS assay (AID 1963594). Also: nearly all actives have a fitted effect of over 35% in size. The gist of the method:
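cAMP accumulation in DRD2-HEK293 cells measured by HTRF after 1 h detection; compounds added 10 min before NKH477 (200nM […]) forskolin-analogue stimulation, 30 min at room temperature, with Ro20-1724 present at 0.1 mM final.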

For experiment [18] the target is unchanged. Kind of experiment: Dopamine D2 receptor (DRD2) small molecule antagonists, cell-based qHTS assay (AID 1963595; active = well fitted inhibition curve with a large enough effect in the signal ratio in the repeat runs, with a control signal flat; the % refers to the signal ratio). A digest of the protocol: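 Antagonist mode in DRD2-HEK293 cells: after compound addition with 0.1 mM Ro20-1724, cells received quinpirole (12 nM) and NKH477 (200 nM) for 30 min at room temperature; HTRF cAMP read after 1 h detection.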
A short description of experiment [19]: p53 small molecule agonists, cell-based qHTS assay with rat liver microsomes (AID 1963578). The gist of the method: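 Quantitative HTS of the Tox21 10K library: p53RE-bla cells, rat liver microsomes plus NADPH at 0.5 mg/mL final each, 16 h at 37 C, beta-lactamase fluorescence detection.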
A short description of experiment [20]: p53 small molecule agonists, cell-based qHTS assay (AID 1963582; active = well fitted activation curve with a large enough effect in the signal ratio in the repeat runs, not every such curve was filed as active; the % refers to the signal ratio). The gist of the method: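 Read-out is beta-lactamase FRET fluorescence after 2 h at room temperature with LiveBLAzer B/G substrate. p53 response element-bla cells were treated 16 h at 37 C with compounds in DMSO, added 5 h after seeding.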

5-hydroxytryptamine receptor 2A (Homo sapiens), sequence (P28223 whole entry, looked up): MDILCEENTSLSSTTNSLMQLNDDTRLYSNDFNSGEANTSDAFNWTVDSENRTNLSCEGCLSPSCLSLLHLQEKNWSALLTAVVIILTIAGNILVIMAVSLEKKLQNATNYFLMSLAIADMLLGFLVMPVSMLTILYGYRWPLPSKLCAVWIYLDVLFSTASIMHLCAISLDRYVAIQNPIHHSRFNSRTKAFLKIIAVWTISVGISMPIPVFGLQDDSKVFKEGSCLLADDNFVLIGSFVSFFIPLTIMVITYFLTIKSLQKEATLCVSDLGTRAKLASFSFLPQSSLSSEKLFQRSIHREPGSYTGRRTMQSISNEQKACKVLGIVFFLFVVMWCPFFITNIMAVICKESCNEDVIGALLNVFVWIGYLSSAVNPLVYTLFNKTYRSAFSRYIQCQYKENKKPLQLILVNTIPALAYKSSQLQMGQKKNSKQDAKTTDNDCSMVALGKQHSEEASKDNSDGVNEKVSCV
D(2) dopamine receptor (Homo sapiens), sequence (P14416 whole entry, looked up): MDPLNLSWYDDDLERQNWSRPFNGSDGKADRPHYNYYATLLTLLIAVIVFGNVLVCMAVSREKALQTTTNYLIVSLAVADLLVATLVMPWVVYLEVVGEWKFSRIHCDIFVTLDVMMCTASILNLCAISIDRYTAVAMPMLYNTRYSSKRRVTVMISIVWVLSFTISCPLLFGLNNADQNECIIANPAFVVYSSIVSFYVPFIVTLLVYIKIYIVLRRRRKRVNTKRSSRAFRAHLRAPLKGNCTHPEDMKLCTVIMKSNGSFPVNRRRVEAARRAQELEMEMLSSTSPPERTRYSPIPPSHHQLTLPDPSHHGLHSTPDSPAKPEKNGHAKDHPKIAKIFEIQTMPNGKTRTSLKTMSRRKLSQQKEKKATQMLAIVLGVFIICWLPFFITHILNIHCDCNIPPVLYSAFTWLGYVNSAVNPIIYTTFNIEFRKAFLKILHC
Beta-2 adrenergic receptor (Homo sapiens), sequence (P07550 whole entry, looked up): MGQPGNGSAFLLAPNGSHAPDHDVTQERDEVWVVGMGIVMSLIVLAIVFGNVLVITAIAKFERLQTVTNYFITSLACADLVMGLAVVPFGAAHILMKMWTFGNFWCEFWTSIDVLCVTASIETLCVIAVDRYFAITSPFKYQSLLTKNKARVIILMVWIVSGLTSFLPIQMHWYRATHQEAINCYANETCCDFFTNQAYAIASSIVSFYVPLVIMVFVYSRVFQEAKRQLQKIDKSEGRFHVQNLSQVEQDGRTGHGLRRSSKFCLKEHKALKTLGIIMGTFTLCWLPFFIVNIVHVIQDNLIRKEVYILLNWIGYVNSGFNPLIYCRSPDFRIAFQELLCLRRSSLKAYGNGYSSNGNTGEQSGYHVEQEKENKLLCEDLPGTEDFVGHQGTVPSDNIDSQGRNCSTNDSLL
KiSS-1 receptor (Homo sapiens), sequence (Q969F8 whole entry, looked up): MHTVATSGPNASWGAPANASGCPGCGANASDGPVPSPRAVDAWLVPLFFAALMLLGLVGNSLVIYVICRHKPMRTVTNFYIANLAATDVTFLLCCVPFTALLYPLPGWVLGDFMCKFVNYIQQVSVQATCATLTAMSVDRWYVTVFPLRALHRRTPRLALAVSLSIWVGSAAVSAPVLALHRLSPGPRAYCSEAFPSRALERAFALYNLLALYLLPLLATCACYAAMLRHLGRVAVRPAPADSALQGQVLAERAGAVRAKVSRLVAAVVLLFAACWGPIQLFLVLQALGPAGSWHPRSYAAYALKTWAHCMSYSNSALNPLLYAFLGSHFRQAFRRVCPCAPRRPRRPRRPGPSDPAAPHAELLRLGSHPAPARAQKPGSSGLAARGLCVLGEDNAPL

As for `COc1c(Cl)ccc(Cl)c1C(=O)O`, the Potency result in [1], in experiment [2], in experiment [3], in [4], in experiment [5] and in experiment [6] was “inactive” in each case. Further, the Potency result in [7], in experiment [8], in experiment [9], in experiment [10], in experiment [11] and in experiment [12] was “inactive” in each case. The Potency result in experiment [13], in [14], in experiment [15], in experiment [16], in experiment [17] and in experiment [18] was “inactive” in each case.

Turning to `Cc1[nH]cnc1-c1ccc(Cl)cc1`, the Potency result in experiment [1], in [2], in experiment [3], in [4], in experiment [5] and in experiment [19] was “inactive” throughout. Besides, the Potency result in [6], in experiment [7], in experiment [8], in experiment [10], in experiment [11] and in experiment [12] was “inactive” in each case. In addition, the Potency entry in experiment [13], in experiment [14], in [15], in [16], in experiment [17] and in experiment [18] was “inactive” throughout.

For the compound `CC(C)(C)c1ccc(O)c(O)c1`, the Potency entry in [1], in experiment [3], in experiment [4], in experiment [5], in [19] and in experiment [6] was “inactive” each time. The Potency entry in experiment [7], in experiment [8], in experiment [10], in experiment [11], in experiment [12] and in experiment [13] was “inactive” in each case. For the same compound, the Potency result in experiment [14], in experiment [15], in experiment [17] and in experiment [18] was “inactive” each time. Besides, the Potency in [2] was 63.2 µM (active) and 8.63 µM (active).

For the compound `CCOC(=O)CN1CCCC1=O`, the Potency entry in experiment [1], in experiment [2], in [3], in experiment [4], in experiment [5] and in [19] was “inactive” each time. Also, the Potency entry in [6], in [7], in [8], in [20], in experiment [10] and in experiment [11] was “inactive” each time. For the same compound, the Potency entry in experiment [12], in experiment [13], in experiment [14], in experiment [15], in experiment [16] and in experiment [17] was “inactive” in each case. In addition, the Potency entry in experiment [18] is “inactive”.

Regarding `CC(C)Nc1ccccc1`, the Potency entry in [1], in [2], in experiment [3], in [4], in [5] and in experiment [19] was “inactive” throughout. Also, the Potency result in experiment [6], in experiment [7], in experiment [8], in experiment [20], in experiment [10] and in [11] was “inactive” each time. Besides, the Potency result in experiment [12], in [13], in [14], in experiment [16], in [17] and in experiment [18] was “inactive” throughout.

With `OCCCCl`, the Potency result in [1], in experiment [2], in experiment [3], in experiment [4], in experiment [5] and in experiment [19] was “inactive” in each case. For the same compound, the Potency entry in experiment [6], in experiment [7], in experiment [8], in [20], in [10] and in experiment [11] was “inactive” each time. Also, the Potency entry in experiment [12], in experiment [13], in experiment [14], in experiment [15], in experiment [16] and in [17] was “inactive” each time.

Turning to `Cc1ccccc1OCC(O)CO` (stereo unspecified), the Potency result in experiment [1], in experiment [2], in experiment [3], in experiment [4], in experiment [5] and in [19] was “inactive” throughout. Besides, the Potency result in experiment [6], in experiment [7], in experiment [8], in experiment [20], in [9] and in experiment [11] was “inactive” throughout. In addition, the Potency entry in experiment [13], in experiment [14], in experiment [15], in experiment [16], in experiment [17] and in experiment [18] was “inactive” throughout.
